Laboratory results published in the supplement of paper PMC10981050.
Several values for one entry are separate records, joined by “and”; a condition that tells them apart may be missing. Identical values can stand only once. Counter-ions that a name gives are not always drawn.

Assays:
Assay in all cases: cell viability relative to vehicle control; higher = less cytotoxic
Details in all cases: 10 µM
K562 = test system: K562
Summary of the method: (§1)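 CRISPR-edited mutant clones and isogenic wild-type clones from four leukaemia lines were screened against Selleck bioactive, kinase and epigenetic probe libraries, with identity-inconsistent compounds excluded. Each compound was acoustically dispensed at a single 10 µM dose into 384-well plates holding 2000 cells in 50 µL medium per well. After 48 h the supernatant was removed and CellTiter-Glo luminescence was read. Viability was expressed as percent of the on-plate vehicle control and analysed in Genedata Screener.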

MARIMO = test system: MARIMO
Summary of the method: as §1

MOLM14 = test system: MOLM14
Summary of the method: as §1

OCI-AML2 = test system: OCI-AML2
Summary of the method: as §1

| SMILES | cell viability (K562; SRSF2 genotype: SRSF2 P95H/wt) | cell viability (K562; SRSF2 genotype: SRSF2 wt/wt) | cell viability (MARIMO; SRSF2 genotype: SRSF2 P95H/wt) | cell viability (MARIMO; SRSF2 genotype: SRSF2 wt/wt) | cell viability (MOLM14; SRSF2 genotype: SRSF2 P95H/wt) | cell viability (MOLM14; SRSF2 genotype: SRSF2 wt/wt) | cell viability (OCI-AML2; SRSF2 genotype: P95H/wt) | cell viability (OCI-AML2; SRSF2 genotype: wt/wt) |
| --- | --- | --- | --- | --- | --- | --- | --- | --- |
| CCCC(CCC)C(=O)O[C@H]1C[C@H]2CC[C@@H](C1)[N+]2(C)C [anisotropine methylbromide] | 101% | 104% | 106% | 107% | 98% | 101% | 106% | 93.6% |
| CS(=O)(=O)OCCCCOS(C)(=O)=O [Busulfan (Myleran, Busulfex)] | 103% and 108% | 98.6% | 99.6% | 107% | 102% | 106% | 88.6% | 102% |
| Oc1ccc(OCc2ccccc2)cc1 [Monobenzone (Benoquin)] | 89.5% and 92.4% | 83.9% | 53.8% | 73% | 27.1% | 11.3% | 32.5% | 47.3% |
| CN1CCN(Cc2ccc(Nc3ncc(Cl)c(Nc4ccccc4S(=O)(=O)N(C)C)n3)cc2)CC1 | 42.8% and 43% | 47.6% | 30.3% | 4.7% | 11.3% | 0.64% | 2.24% | 10.3% |
| N#CN=C(NCCCCCCOc1ccc(Cl)cc1)Nc1ccncc1 | 26.1% and 17.5% | 25.9% | 16.8% | 26.9% | 6.24% | 1.39% | 6.42% | 6.39% |
| Cc1c[nH]c2nc(Nc3ccc(N4CCN(C)CC4)c(F)c3)nc(-c3cccc(CC#N)c3)c12 | 11.7% and 1.85% | 4.64% | 4.43% | 2.84% | 0.86% | 0.46% | 0.41% | 4.1% |
| CC1=CCC2C(C1)C2(C)C (stereo not drawn) [3-Carene] | 104% and 96% | 106% | 101% | 103% | 100% | 106% | 101% | 112% |
| C[C@H](O)[C@H](O)[C@@H](O)[C@@H](O)C=O [L (+)-Rhamnose Monohydrate] | 99.9% and 97.2% | 100% | 102% | 106% | 99% | 105% | 99.3% | 94.1% |
| Cc1cc(=O)oc2c(C=O)c(O)ccc12 | 110% and 118% | 112% | 99% | 97.4% | 94.8% | 109% | 92.5% | 98.3% |
| C[C@@H]1CCCC2=CC(=O)[C@@H]3[C@@H](C3(C)C)[C@]21C [Aristolone] | 107% and 96.8% | 101% | 95.8% | 103% | 112% | 99% | 98.3% | 109% |
| COc1cc2c(cc1OC)[C@@H](Cc1ccc(O)c(Oc3cc4c(cc3OC)CCN(C)[C@@H]4Cc3ccc(O)cc3)c1)N(C)CC2 [Liensinine] | 86.6% and 83% | 78.5% | 63.3% | 74.6% | 69.1% | 83.3% | 63.2% | 59.9% |
| COc1c2occc2cc2ccc(=O)oc12 [Methoxsalen (Oxsoralen)] | 108% and 106% | 107% | 106% | 106% | 105% | 111% | 98.1% | 107% |
| COc1cccc2c1c(O)c(C(=O)N(C)c1ccc(C(F)(F)F)cc1)c(=O)n2C [Tasquinimod] | 108% and 106% | 99.1% | 109% | 116% | 106% | 106% | 101% | 110% |
| CC(C)[C@H](CO)Nc1nc(Nc2cccc(Cl)c2)c2ncn(C(C)C)c2n1 [Purvalanol A] | 82.5% and 94.9% | 85.1% | 72% | 83% | 41.2% | 33.9% | 47.6% | 54.3% |
| Oc1ccc(/C=C/c2cc(O)cc(O)c2)cc1 [Resveratrol] | 83.1% and 92.7% | 91.6% | 70.1% | 79.6% | 73.4% | 80% | 67.2% | 72.8% |
| O=c1[nH]c(=O)n([C@H]2C[C@H](O)[C@@H](CO)O2)cc1C(F)(F)F [Trifluridine (Viroptic)] | 85.4% and 99.2% | 85.7% | 48.5% | 52.3% | 52.7% | 18.8% | 21.6% | 26.8% |
| CCCCOCc1ccc(O)c(OC)c1 [Vanillyl Butyl Ether] | 98.9% and 92.9% | 101% | 97.6% | 106% | 98.8% | 101% | 93.1% | 109% |
| C[C@@H](NCCCc1cccc(C(F)(F)F)c1)c1cccc2ccccc12 [AMG-073 HCl (Cinacalcet hydrochloride)] | 21.9% and 38.4% | 19.4% | 57.1% | 50.4% | 27% | 24.2% | 1.48% | 10.2% |
| CCOC(=O)C1=C(COCCN)NC(C)=C(C(=O)OC)C1c1ccccc1Cl (stereo not drawn) [Amlodipine besylate (Norvasc)] | 79.6% and 95.8% | 84.3% | 76.8% | 78.3% | 54.7% | 59.5% | 36.2% | 44.2% |
| CC(=O)N1c2ccc(-c3ccc(C(=O)O)cc3)cc2[C@H](Nc2ccc(Cl)cc2)C[C@@H]1C | 59.6% and 63.6% | 74.7% | 23.6% | 28.7% | 16.3% | 14.4% | 7.87% | 17.8% |
| CN1[C@@H]2CC[C@H]1C[C@@H](OC(=O)c1c[nH]c3ccccc13)C2 [Tropisetron] | 92.1% and 89.1% | 97.1% | 87.4% | 89% | 105% | 104% | 91.8% | 98.3% |

| SMILES | cell viability (K562; SRSF2 genotype: SRSF2 P95H/wt) | cell viability (K562; SRSF2 genotype: SRSF2 wt/wt) | cell viability (MARIMO; SRSF2 genotype: SRSF2 P95H/wt) | cell viability (MARIMO; SRSF2 genotype: SRSF2 wt/wt) | cell viability (MOLM14; SRSF2 genotype: SRSF2 P95H/wt) | cell viability (MOLM14; SRSF2 genotype: SRSF2 wt/wt) | cell viability (OCI-AML2; SRSF2 genotype: P95H/wt) | cell viability (OCI-AML2; SRSF2 genotype: wt/wt) |
| --- | --- | --- | --- | --- | --- | --- | --- | --- |
| CNCCc1ccccn1 [Betahistine] | 102% and 100% | 102% | 100% | 103% | 101% | 105% | 102% | 105% |
| CC1(C)S[C@@H]2[C@H](NC(=O)[C@H](C(=O)O)c3ccsc3)C(=O)N2[C@H]1C(=O)O [Ticarcillin sodium] | 95.6% and 98.8% | 104% | 101% | 95.7% | 96.3% | 101% | 98.2% | 89.6% |
| C[C@H](CC[C@@H](O[C@@H]1O[C@H](CO[C@@H]2O[C@H](CO)[C@@H](O)[C@H](O)[C@H]2O)[C@@H](O)[C@H](O)[C@H]1O[C@@H]1O[C@H](CO)[C@@H](O)[C@H](O)[C@H]1O)C(C)(C)O)[C@H]1CC[C@@]2(C)[C@@H]3CC=C4[C@@H](CC[C@H](O[C@@H]5O[C@H](CO[C@@H]6O[C@H](CO)[C@@H](O)[C@H](O)[C@H]6O)[C@@H](O)[C@H](O)[C@H]5O)C4(C)C)[C@]3(C)[C@H](O)C[C@]12C [Mogroside V] | 94.9% and 96.3% | 101% | 92.7% | 104% | 104% | 104% | 103% | 97.7% |
| CC(=O)O[C@@]12CO[C@@H]1C[C@H](O)[C@@]1(C)C(=O)[C@H](O)C3=C(C)[C@@H](OC(=O)[C@H](O)[C@@H](NC(=O)OC(C)(C)C)c4ccccc4)C[C@@](O)([C@@H](OC(=O)c4ccccc4)[C@H]21)C3(C)C [Docetaxel Trihydrate] | 24.8% and 32.4% | 32.7% | 8.87% | 5.68% | 8.57% | 4.2% | 6.94% | 13.5% |
| COc1cc2nccc(Oc3ccc(NC(=O)Nc4cc(C)on4)c(Cl)c3)c2cc1OC [Tivozanib (AV-951)] | 11.4% and 16.2% | 21.9% | 56.2% | 61.4% | 11.3% | 10.3% | 26.1% | 29.9% |
| O=C(c1cccc(Cl)c1F)N1CCN(Cc2cccc(Nc3nccs3)n2)CC1 | 44.2% and 57.2% | 56.6% | 87.8% | 91.5% | 54.9% | 71.4% | 35.6% | 44.1% |
| O=C(O)c1cn(-c2ccc(F)cc2)c2cc(N3CCNCC3)c(F)cc2c1=O [Sarafloxacin HCl] | 99.7% and 102% | 90.9% | 97.8% | 102% | 103% | 99.5% | 102% | 102% |
| COc1ccccc1-c1cc(Nc2cccc(CS(N)(=O)=O)c2)ncn1 | 90.2% and 89.9% | 91.5% | 29.4% | 45.6% | 26.5% | 5.12% | 18.1% | 30% |
| COC(=O)c1cc(OC)c(O)c(OC)c1 [Methyl syringate] | 101% and 87.8% | 91.2% | 94% | 102% | 89.2% | 92.3% | 96.8% | 101% |
| Nc1nc(=O)[nH]cc1F [Flucytosine (Ancobon)] | 102% and 98.9% | 102% | 103% | 105% | 95.9% | 102% | 105% | 109% |
| CCCCNc1ncc2c(-c3ccc(CN4CCN(C)CC4)cc3)cn([C@H]3CC[C@H](O)CC3)c2n1 | 5.45% and 6.26% | 6.13% | 8.07% | 5.67% | 0.26% | 0.23% | 1.56% | 5.54% |
| COc1ccc(Oc2cc(NCCC(F)(F)F)c3ncc(-c4ccc(C(=O)NC5CC5)c(C)c4)n3n2)c(F)c1F | 103% and 102% | 108% | 67.6% | 77.1% | 58.9% | 42.6% | 71.4% | 72.9% |
| CC(/C=C/C=C(\C)C(=O)O[C@@H]1O[C@H](CO)[C@@H](O)[C@H](O)[C@H]1O)=C\C=C\C=C(C)\C=C\C=C(/C)C(=O)O[C@@H]1O[C@H](CO[C@@H]2O[C@H](CO)[C@@H](O)[C@H](O)[C@H]2O)[C@@H](O)[C@H](O)[C@H]1O [Crocin II] | 109% and 106% | 99.8% | 104% | 110% | 87.5% | 104% | 97.4% | 106% |
| CCCCCCCCCCCCCCCCCCCCCCCCCCCCO [1-Octacosanol] | 107% and 110% | 98.7% | 109% | 106% | 100% | 106% | 96.2% | 108% |
| Cc1ccc(NC(=O)c2ccc(CN3CCN(C)CC3)cc2)cc1Nc1nccc(-c2cccnc2)n1 [Imatinib (STI571)] | 12.8% and 26.4% | 16.5% | 101% | 103% | 85% | 95% | 82.6% | 72.3% |
| O=C1CCc2ccc(OCCCCN3CCN(c4cccc(Cl)c4Cl)CC3)cc2N1 [Aripiprazole (Abilify)] | 90.5% and 93% | 93.2% | 86.8% | 80.1% | 86.5% | 98% | 47.1% | 75.5% |
| O=C1NC(=O)C(c2ccccc2[N+](=O)[O-])=C1Nc1ccc(O)c(Cl)c1 | 107% and 104% | 104% | 98.5% | 91.9% | 90.7% | 107% | 122% | 120% |
| COc1ccc(C[C@@H](C)NC[C@H](O)c2ccc(O)c(NC=O)c2)cc1 [Arformoterol Tartrate] | 97.2% and 91.1% | 98.8% | 85.2% | 106% | 86.5% | 90.9% | 109% | 103% |
| COc1cc(N2CCN(C)CC2)ccc1Nc1nccc(-c2cn(C)c3cnccc23)n1 | 63.7% and 63.4% | 79.2% | 41% | 39.1% | 3.24% | 1.65% | 6.46% | 11.4% |
| COc1ccc(Cn2ccc3ccc(C(=O)NO)cc32)cc1 | 91.2% and 87.7% | 84.4% | 65.9% | 75.9% | 84.1% | 81.6% | 69.3% | 75.5% |
